# Assay results published in PubChem BioAssay (NCI).
# The panel holds about 83,000 compounds, 20% with a hit somewhere; the sample as a whole holds those more often.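 Interpretation: 100, growth as untreated; towards 0, rising growth inhibition; 0, no net growth; 0 to -100, cell death. Compounds scoring below 10 were considered active.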 A number with no mark means an inactive call. Active and inactive are the calls of the source.
# Key:
# Experiment in all cases: NCI-60 one-dose screen, 48 h (100 = growth as untreated, 0 = no growth, -100 = all killed)
# Conditions in all cases: 10 µM unless noted
# SK-MEL-2 melanoma = test system: SK-MEL-2 melanoma
# EKVX NSCLC = test system: EKVX NSCLC
# SN12C renal = test system: SN12C renal
# UO-31 renal = test system: UO-31 renal
# TK-10 renal = test system: TK-10 renal
# ACHN renal = test system: ACHN renal
# A498 renal = test system: A498 renal
# CCRF-CEM leukemia = test system: CCRF-CEM leukemia
# MOLT-4 leukemia = test system: MOLT-4 leukemia
# SR leukemia = test system: SR leukemia
# RPMI-8226 leukemia = test system: RPMI-8226 leukemia
# OVCAR-8 ovarian = test system: OVCAR-8 ovarian
# OVCAR-5 ovarian = test system: OVCAR-5 ovarian
# OVCAR-4 ovarian = test system: OVCAR-4 ovarian
# SK-OV-3 ovarian = test system: SK-OV-3 ovarian
# IGROV1 ovarian = test system: IGROV1 ovarian
# OVCAR-3 ovarian = test system: OVCAR-3 ovarian
# HS 578T breast = test system: HS 578T breast
# NCI/ADR-RES ovarian = test system: NCI/ADR-RES ovarian
SMILES,growth (SK-MEL-2 melanoma),growth (EKVX NSCLC),growth (SN12C renal),growth (UO-31 renal),growth (TK-10 renal),growth (ACHN renal),growth (A498 renal),growth (CCRF-CEM leukemia),growth (MOLT-4 leukemia),growth (SR leukemia),growth (RPMI-8226 leukemia),growth (OVCAR-8 ovarian),growth (OVCAR-5 ovarian),growth (OVCAR-4 ovarian),growth (SK-OV-3 ovarian),growth (IGROV1 ovarian),growth (OVCAR-3 ovarian),growth (HS 578T breast),growth (NCI/ADR-RES ovarian)
CC[C@@](C)(NC(=O)C(C)(C)NC(=O)[C@@H](NC(=O)[C@@H]1CCCN1C(=O)C(C)(C)NC(=O)[C@H](CC(C)C)NC(=O)CNC(=O)C(C)(C)NC(=O)[C@@H](NC(=O)C(C)(C)NC(=O)[C@H](CCC(N)=O)NC(=O)[C@H](C)NC(=O)C(C)(C)NC(=O)[C@H](C)NC(=O)C(C)(C)NC(=O)[C@H](C)NC(=O)C(C)(C)NC(C)=O)C(C)C)C(C)C)C(=O)N[C@@H](CCC(N)=O)C(=O)N[C@@H](CCC(N)=O)C(=O)N[C@H](CO)CC1CCCCC1,-21.9% [5 µM] (active),65.6% [5 µM],9.8% [5 µM] (active),91.1% [5 µM],88.3% [5 µM],107% [5 µM],39.7% [5 µM],27.4% [5 µM],21% [5 µM],27.7% [5 µM],-16.2% [5 µM] (active),87.7% [5 µM],19.9% [5 µM],58% [5 µM],18.5% [5 µM],42.1% [5 µM],19.2% [5 µM],46.6% [5 µM],101% [5 µM]
C=C(C)[C@@H]1CC[C@]2(C)[C@H](CC=C3[C@@H]4CC(C)(C)CC[C@]4(C(=O)NCC#CCN4CCN(C)CC4)CC[C@]32C)[C@@]1(C)CCC#N,94%,81.6%,76%,60%,83.9%,78.5%,84.1%,48.9%,19%,,42.4%,85.9%,89.8%,70.6%,94.5%,54.3%,,71.7%,62.5%
CC[C@H](C)[C@H]1NC(=O)[C@@H]([C@H](O)C(C)C)NC(=O)[C@@H](C)N(C)C(=O)[C@H](C)N(C)C(=O)[C@H](CC(C)C)NC(=O)[C@H](CC(C)C)N(C)C(=O)[C@H](C)N(C)C1=O,-27% (active),-4.22% (active),2.49% (active),5.19% (active),1.97% (active),5.95% (active),5.77% (active),4.88% (active),1.68% (active),5.76% (active),-13.8% (active),4.14% (active),6.87% (active),8.31% (active),-9.12% (active),10.5%,6.47% (active),5.82% (active),11.4%
C=C(C)[C@@H]1CC[C@]2(C(=O)ON)CC[C@]3(C)[C@H](CC[C@@H]4[C@@]5(C)C/C(=C/c6ccc(Br)cc6)C(=O)C(C)(C)[C@@H]5CC[C@]43C)[C@@H]12,88.8%,60.5%,71.5%,63.7%,105%,76%,,67.8%,47.3%,76.2%,62.2%,68.7%,86.5%,75.5%,,90.4%,78%,88.2%,74.9%
O=C(Nc1cc(Cl)cc(Cl)c1)Nc1nc2ccc([N+](=O)[O-])cc2s1,-22.2% (active),6.9% (active),2.15% (active),6.95% (active),-1.5% (active),3.76% (active),,10.3%,2.31% (active),-0.61% (active),-23.8% (active),8.77% (active),24%,10%,-2.86% (active),21.1%,13.8%,-6.91% (active),2.26% (active)
CC(C)=CCc1c(O)c(CC=C(C)C)c2c(c1O)C(=O)C1=C[C@@H]3C[C@H]4C(C)(C)O[C@@](C/C=C(\C)C(=O)O)(C3=O)[C@@]14O2,-53% (active),-3.05% (active),12.3%,-30.9% (active),,-0.932% (active),-31.6% (active),1.76% (active),1.93% (active),-4.41% (active),-23.1% (active),10.1%,8.41% (active),,42.4%,-21.8% (active),-55% (active),27.7%,10.7%
CC(=O)NC(C)(C)C(=O)N1CCC[C@H]1C(=O)NC(C)(C)C(=O)N[C@@H](C)C(=O)NC(C)(C)C(=O)N[C@@H](C)C(=O)N[C@@H](CCC(N)=O)C(=O)NC(C)(C)C(=O)N[C@H](C(=O)NC(C)(C)C(=O)NCC(=O)N[C@@H](CC(C)C)C(=O)NC(C)(C)C(=O)N1CCC[C@H]1C(=O)N[C@H](C(=O)NC(C)(C)C(=O)NC(C)(C)C(=O)N[C@@H](CCC(N)=O)C(=O)N[C@@H](CCC(N)=O)C(=O)N[C@H](CO)Cc1ccccc1)C(C)C)C(C)C,91.2% [4.25 µM],76.7% [4.25 µM],32.2% [4.25 µM],95.8% [4.25 µM],87.1% [4.25 µM],110% [4.25 µM],81.9% [4.25 µM],,75.3% [4.25 µM],83.9% [4.25 µM],1.4% [4.25 µM] (active),71.8% [4.25 µM],108% [4.25 µM],42.7% [4.25 µM],74% [4.25 µM],76.9% [4.25 µM],59.2% [4.25 µM],82.8% [4.25 µM],99.5% [4.25 µM]
